Assay outcomes as filed in PubChem BioAssay.
A selection: hits, their analogues and other compounds. The true share with any hit is near 17%.
TDP1 cell noCPT: qHTS for Inhibitors of human tyrosyl-DNA phosphodiesterase 1 (TDP1): qHTS in cells in absence of CPT. Potency, µM (titrated, usually from 46.2 µM), without a hit: top-dose activity change, negative = growth inhibition, hits mostly inhibitors. hit rate 15% among 420,000. DT40 Tdp1-/- hTDP1 cells, no CPT, ATP luminescence, 48 h; further: on the % scale 0 is the no-effect control and ±100 the full control effect; nearly all actives have a fitted effect of over 55% in size
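Seeded 400 DT40-hTDP1 cells/well (vehicle DMSO, no 20 nM CPT); pinned compounds; ≥48 hr at 37 °C; CellTiter-Glo luminescence as viability measure.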
HepG2 tox: counter-screen for TGF-b inhibitors: cytotoxicity in HepG2 cells. HepG2 CAGA-GFP viability, ATP luminescence, 18 h. Potency, µM (top dose mostly 46.1 µM), inactives show top-dose activity change, negative = cytotoxicity, most hits filed as cytotoxic. hit rate 0.76% among 410,000. AID 588856
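CellTiter-Glo luminescence gave cytotoxicity after 18 hours at 37 degrees C. The cells were HepG2 CAGA-GFP in 1% FBS DMEM, stimulated with 500 pg/mL TGF-beta after compound addition. %Activity was normalised to no-cell wells (complete cell-killing) and DMSO (no toxicity), and curves were fitted and classified.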
S2 tox: reduces viability in counter-screen for ATXN expression inhibitors; S2 cells (HEK-293 line with an ATXN2-luciferase reporter) viability, CellTiter-Fluor protease fluorescence, 24 h; Potency, µM (titrated, usually from 56.7 µM), most hits filed as cytotoxic; hit rate 0.49% among 400,000; further: nearly all actives have a fitted effect of over 40% in size
ATXN2 expr inh: inhibitors of ATXN2 expression; HEK-293 ATXN2-luciferase reporter, luminescence, 24 h; Potency, µM (series often up to 57 µM), without a hit: at the highest dose activity change, negative = inhibition, usual class: inhibitors; hit rate 0.72% among 360,000; AID 1745845; further: on the % scale 0 is the no-effect control and ±100 the full control effect; nearly all actives have a fitted effect of over 55% in size
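qHTS (up to 57 uM final) was run with 24 h compound exposure of reporter cells at 37 °C. Each well was multiplexed: SteadyGlo luminescence measured ATXN2-luciferase expression after a fluorogenic Gly-Phe-AFC viability readout (25 uM final).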
TGFb inhibitor: inhibitors of TGF-b signaling. Potency, µM (series often up to 46.1 µM), for inactives: top-dose activity, negative = inhibition, hits mostly inhibitors. HepG2 CAGA-GFP TGF-b/SMAD3 reporter, GFP fluorescence, 18 h; TGF-beta stimulated, 500 pg/mL final. AID 588855. hit rate 1.2% among 410,000; further: on the % scale 0 is the no-effect control and ±100 the full control effect; nearly all actives have a fitted effect of over 65% in size
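Inhibition of TGF-beta-driven CAGA-GFP reporter expression in HEPG2 cells is measured by cellular GFP fluorescence after 18 h stimulation with 500 pg/mL recombinant TGF-beta in 1% FBS medium at 37 degrees C.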
TDP1 cell CPT: growth inhibition of DT40 Tdp1-/-;hTDP1 cells with camptothecin (screen for TDP1 inhibitors); hit rate 12% among 420,000; Potency, µM (doses to about 46.2 µM), for inactives: top-dose activity change, negative = growth inhibition, usual class: inhibitors; chicken DT40 Tdp1-/-;hTDP1 cells + 20 nM CPT, ATP luminescence, 48 h; AID 686979; further: on the % scale 0 is the no-effect control and ±100 the full control effect; nearly all actives have a fitted effect of over 55% in size
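Cell growth measured by CellTiter-Glo luminescence after a minimum 48 h, 37 C compound exposure with 20 nM CPT in Tdp1-knockout DT40 cells stably expressing hTDP1, seeded 400/well; qHTS titration format.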
* = called active by the depositor; i = inactive; ? = inconclusive; · = not tested or not shown. The call rests on the fitted dose curve; in most records, active means well fitted curve in the direction sought with a large enough effect; inconclusive means small, poorly fitted or top-dose-only effect, or another doubt; inactive means no such curve, though single readings can be large; an effect the other way counts as inactive or inconclusive. Potency means the concentration at half of the fitted maximal effect.

SMILES	TDP1 cell noCPT	HepG2 tox	S2 tox	ATXN2 expr inh	TGFb inhibitor	TDP1 cell CPT
CC(Oc1cccc(Cl)c1)C(=O)N1CCCN(C)CC1 (stereo not given)	1%	-6%	i	4%	9%	0%
O=CN1CCCN(Cc2nc(Cc3ccccc3F)no2)CC1	-2%	-7%	i	·	-12%	1%
COc1ccccc1NC(=O)CCC(=O)OCc1ccc([N+](=O)[O-])cc1	0%	4%	i	·	3%	5%
COc1ccc(NC(=O)C(=O)c2cn(CC(=O)N3CCOCC3)c3ccccc23)cc1OC	1%	-2%	i	-3%	2%	?
CCOc1ccccc1CN1CCN(Cc2csc(C(C)=O)c2)CC1CCO (stereo not given)	-23%	-24%	i	-3%	-20%	-2%
Cc1nnc(SCC(=O)Nc2ccc(N(C)C)cc2)[nH]c1=O	?	-28%	i	6%	2%	-30%
COc1cc(OC)nc(NC(=O)COC(=O)c2cccc(Cl)c2)n1	-7%	-7%	i	-9%	-3%	0%
Cc1ccc(NC(=O)CNc2ccccc2N2CCCC2=O)cc1S(=O)(=O)N1CCCCC1	15µM*	-20%	i	0%	-14%	16µM*
CC(C)Cn1c(SCC(=O)N2CCCc3ccccc32)nc2ccccc2c1=O	18µM*	-10%	i	-25%	?	16µM*
Nc1ncnc2nc(SCC(=O)N3CCN(c4ccccc4)CC3)[nH]c12	0%	-23%	i	-3%	14%	-22%
Cc1cc(-c2nc3ncccc3o2)ccc1NC(=S)NC(=O)C(C)C	-21%	-2%	i	4%	-3%	2%
C=CCNc1c(O)cc2c(O)c1C[C@@H](C)C[C@H](OC)[C@@H](O)[C@@H](C)C=C(C)[C@H](OC(N)=O)[C@@H](OC)C=CC=C(C)C(=O)N2	·	·	·	0.77µM*	·	·
Cc1cccc(NC(=O)CSc2nccn2Cc2ccco2)c1C	1%	-3%	i	17%	33%	?
O=C(NCc1cccnc1)c1ccc(NC(=O)c2ccc([N+](=O)[O-])cc2)cc1	9.2µM*	-4%	i	-22%	-15%	13µM*
COc1cc(C(=O)NCC(=O)OCc2cc(=O)oc3c(C)c(C)ccc23)cc(OC)c1OC	1%	8%	i	-9%	-1%	10%
CCOc1cc(S(=O)(=O)Nc2ccncc2)ccc1F	12%	-31%	?	?	-1%	-1%
COc1ccc(-c2cc3ccc(O)c(CN4CCCC(C)C4)c3oc2=O)cc1 (stereo not given)	16µM*	-3%	·	·	18%	?
O=C(C1CCN(S(=O)(=O)c2cccc3nsnc23)CC1)N1CC=C(c2ccccc2)CC1	16µM*	-27%	i	-15%	-18%	18µM*
COCc1cc(=O)n2[nH]cc(-c3ccsc3)c2n1	?	-26%	i	-7%	?	-4%
CCCCC(=O)N(C)c1c(CC)nc2c(OCC=C(C)C)cccn12	21µM*	-31%	?	-34%	7%	?
CCCCc1c(C)nc2c(-c3ccc(OC)cc3)c(C)[nH]n2c1=O	10µM*	-27%	i	-25%	-33%	16µM*
COc1ccc(CCNC(=O)c2ccc(CS(=O)(=O)c3ccc(Cl)cc3)o2)cc1OC	16µM*	-17%	i	?	-10%	23µM*
